Test results: the supplement of paper PMC3616981
± gives the standard deviation of the averaged measurements.

Compound: CC(C)c1cccc(C(C)C)c1N1C(=O)c2ccc(O)cc2C1=O
Experiment: BioMAP readout fold decrease vs vehicle (vehicle/treated); higher = stronger decrease of the readout vs vehicle (values <1 mean increase)
Experimental: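 BioSeek BioMAP human primary cell (co-)culture systems (3C, 4H, LPS, SAg, BE3C, CASM3C, hDFCGF, KF3CT) treated with 5HPP-33 at 1.48, 4.44, 13.3 and 40 µM. Read-outs are protein levels by ELISA, proliferation and SRB total protein. Duplicate rows per assay are averaged as replicates. Tested in ToxCast Phase II for this study; exposure time not stated.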
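Further: Co-cultures of keratinocytes, bronchial epithelial and smooth muscle cells, fibroblasts, HUVECs and PBMCs under stimuli like LPS, TNF-α, IFN-γ, IL-1β, TGF-β or EGF, SRB reflecting cytotoxicity.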

Row | Target | BioMAP readout fold decrease (1.48 µM) | BioMAP readout fold decrease (4.44 µM) | BioMAP readout fold decrease (13.3 µM) | BioMAP readout fold decrease (40 µM)
1 | 3C_ICAM1 | 1.05 ± 0.025 | 1.05 ± 0.019 | 1.02 ± 0.013 | 1.08 ± 0.087
2 | KF3CT_MMP9 | 0.991 ± 0.0099 | 1.17 ± 0.028 | 1.45 ± 0.081 | 4.32 ± 0.16
3 | 3C_SRB | 0.983 ± 0.018 | 1.13 ± 0.012 | 1.46 ± 0.018 | 2.09 ± 0.16
4 | 3C_MCP1 | 1.04 ± 0.015 | 0.986 ± 0.0064 | 0.8619 ± 0.0073 | 0.919 ± 0.018
5 | SAg_MCP1 | 1.08 ± 0.023 | 0.997 ± 0.021 | 0.892 ± 0.0095 | 4.61 ± 0.68
6 | CASM3C_SRB | 1.022 ± 0.0094 | 1.1 ± 0.012 | 1.07 ± 0.023 | 1.41 ± 0.047
7 | SAg_SRB | 0.9638 ± 0.0049 | 1.1 ± 0.021 | 1.299 ± 0.011 | 1.9 ± 0.097
8 | BE3C_uPA | 1.07 ± 0.019 | 1.017 ± 0.0048 | 1.027 ± 0.0098 | 1.15 ± 0.042
9 | CASM3C_IL8 | 1.02 ± 0.02 | 1.074 ± 0.0085 | 0.938 ± 0.016 | 0.872 ± 0.025
10 | hDFCGF_MMP1 | 0.956 ± 0.05 | 0.93304 ± 0.00091 | 0.85 ± 0.0086 | 1.09 ± 0.13
